Measured values taken from PubChem BioAssay (EPA / NIEHS).
Records with an inconclusive call do not appear. Activity calls are given as the source filed them. Rule for the calls, unless noted: active = hit-call score of the fitted dose curve at least 0.9, where 1 is the maximum; inactive = score below 0.9.

How the values were obtained:
[1] = biological target: Nuclear respiratory factor 1 (Homo sapiens) (UniProt Q16656); experiment: ATG_NRF1_CIS: Attagene CIS-FACTORIAL HepG2 Assay for human Nuclear Respiratory Factor 1 (NRF1) Orphan Gene (AID 2282987); conditions: HepG2 NRF1 cis-element reporter, Attagene multiplex; actives raise or lower the signal
Chain of Nuclear respiratory factor 1 (Homo sapiens) (Q16656 whole entry, looked up): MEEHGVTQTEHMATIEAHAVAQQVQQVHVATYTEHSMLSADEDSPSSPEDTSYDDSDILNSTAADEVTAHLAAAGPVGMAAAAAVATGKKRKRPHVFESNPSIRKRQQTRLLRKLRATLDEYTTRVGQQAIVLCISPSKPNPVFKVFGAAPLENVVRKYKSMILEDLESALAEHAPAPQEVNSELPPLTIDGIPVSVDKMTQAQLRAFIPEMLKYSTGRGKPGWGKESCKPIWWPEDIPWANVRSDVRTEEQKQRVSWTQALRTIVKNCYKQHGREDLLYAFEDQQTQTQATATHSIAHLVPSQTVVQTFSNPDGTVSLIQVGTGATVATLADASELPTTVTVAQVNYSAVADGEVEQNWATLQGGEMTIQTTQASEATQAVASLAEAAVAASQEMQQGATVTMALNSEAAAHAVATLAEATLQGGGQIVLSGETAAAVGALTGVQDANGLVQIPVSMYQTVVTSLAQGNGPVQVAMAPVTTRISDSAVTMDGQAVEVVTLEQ
Method in brief: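 Endogenous NRF1-driven reporter transcription measured in transiently transfected human HepG2 liver cells. Readout: reporter mRNA by RT-PCR and capillary electrophoresis with fluorescence detection, 24 h post-dosing. Gain or loss of signal fitted relative to DMSO baseline.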

[2] = ATG_NFI_CIS: Attagene CIS-FACTORIAL HepG2 Assay for human Nuclear Factor I (NFI) (AID 2282989); conditions: HepG2 cis-regulatory reporter, NFI response element transcription; actives raise or lower the signal
Method in brief: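 Multiplexed cis-reporter system in human HepG2 cells reports native TF activity as reporter mRNA induction 24 h post-dose. Fragments labelled with 6-FAM, HpaI-digested and resolved by capillary electrophoresis; activity fitted both directions versus DMSO.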

[3] = biological target: Myc proto-oncogene protein (Homo sapiens) (UniProt P01106); experiment: ATG_Myc_CIS: Attagene CIS-FACTORIAL HepG2 Assay for human Myelocytomatosis (Myc) Proto-Oncogene Transcription Factor (AID 2282990); conditions: HepG2, Attagene cis-reporter transcription factor activity; actives raise or lower the signal
Chain of Myc proto-oncogene protein (Homo sapiens) (P01106 whole entry, looked up): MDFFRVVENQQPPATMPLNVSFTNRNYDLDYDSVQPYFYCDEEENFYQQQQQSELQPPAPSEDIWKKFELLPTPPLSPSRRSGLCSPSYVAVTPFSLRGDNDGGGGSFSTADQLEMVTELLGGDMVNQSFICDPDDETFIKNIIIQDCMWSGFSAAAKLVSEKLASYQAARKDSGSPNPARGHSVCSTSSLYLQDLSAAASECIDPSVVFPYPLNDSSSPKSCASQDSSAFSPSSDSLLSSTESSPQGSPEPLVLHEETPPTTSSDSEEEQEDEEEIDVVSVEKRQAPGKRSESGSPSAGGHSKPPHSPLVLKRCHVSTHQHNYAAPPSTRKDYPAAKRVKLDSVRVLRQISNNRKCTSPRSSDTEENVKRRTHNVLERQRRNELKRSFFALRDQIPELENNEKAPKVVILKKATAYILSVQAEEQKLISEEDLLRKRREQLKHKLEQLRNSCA
Method in brief: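 HepG2 cells transiently transfected with multiple cis-promoter-driven reporter transcription units, so endogenous TF activity is read. After 24 h compound exposure, reporter mRNA was quantified by RT-PCR, 6-FAM labelling, HpaI digestion and capillary electrophoresis; bidirectional fit versus DMSO.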

[4] = ATG_NF_kB_CIS: Attagene CIS-FACTORIAL HepG2 Assay for human Nuclear Factor Kappa B (NF-kB) (AID 2282991); conditions: HepG2 Attagene cis-factorial NF-kB reporter mRNA; actives raise or lower the signal
Method in brief: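 Read-out: reporter transcript levels quantified by RT-PCR plus capillary electrophoresis of 6-FAM-labelled, HpaI-cut fragments. Transfected HepG2 cells, 24 h compound exposure, endogenous NF-kB-driven cis element; gain or loss scored versus DMSO.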

[5] = ATG_NRF2_ARE_CIS: Attagene CIS-FACTORIAL HepG2 Assay for human Nuclear Factor Erythroid 2 Related Factor 2 (NFR2) response to Antioxidant Response Elements (ARE) (AID 2282992); conditions: HepG2 Attagene ARE/NRF2 reporter, transcription factor activity; actives raise or lower the signal
Method in brief: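 Readout: reporter mRNA quantified by RT-PCR plus FAM-labelled primer extension, HpaI digestion and capillary electrophoresis, 24 h after dosing transfected HepG2 cells. Gain or loss of signal is fitted bidirectionally against DMSO baseline.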

[6] = BSK_3C_TissueFactor: BioMAP Diversity Plus: 3C Assay for Tissue Factor Biomarker Activity (AID 2282997); conditions: BioMAP 3C HUVEC, tissue factor biomarker readout; actives raise or lower the signal
Method in brief: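 HUVEC, 3C system, 24 h post-dose; Tissue Factor by ELISA; bidirectional fit vs DMSO baseline.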

[7] = BSK_3C_uPAR: BioMAP Diversity Plus: 3C Assay for Urokinase-type plasminogen activator receptor (uPAR) Biomarker Activity (AID 2282998); conditions: BioMAP 3C HUVEC, uPAR biomarker ELISA; actives raise or lower the signal
Method in brief: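 Values derive from bidirectional curve fitting relative to DMSO, which served as baseline of activity. uPAR was measured by ELISA in human umbilical vein endothelial primary cultures 24 h after compound addition.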

[8] = BSK_3C_VCAM1: BioMAP Diversity Plus: 3C Assay for Vascular cell adhesion molecule 1 (VCAM1) Biomarker Activity (AID 2282999); conditions: BioMAP 3C HUVEC, VCAM1 ELISA, cytokine-stimulated; actives raise or lower the signal
Method in brief: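 Vascular primary endothelium (human umbilical vein) was exposed to chemicals and assayed 24 h later. VCAM-1 levels came from ELISA, with DMSO serving as baseline for bidirectional fitting.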

[9] = BSK_4H_Eotaxin3: BioMAP Diversity Plus: 4H Assay for Eotaxin 3 Biomarker Activity (AID 2283000); conditions: primary human endothelial cells (HUVEC); actives raise or lower the signal
Method in brief: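 Readout is Eotaxin-3 (CCL26) level by ELISA in primary human umbilical vein endothelial cells harvested 24 h after chemical exposure; activity fitted in both directions against DMSO control.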

[10] = biological target: human Peroxisome Proliferator-activated Receptor alpha (PPARa), PPARA (gene 5465) (UniProt Q07869); experiment: ATG_PPARa_TRANS: Attagene TRANS-FACTORIAL HepG2 Assay for human Peroxisome Proliferator-activated Receptor alpha (PPARa) (AID 2283001; active = hit-call score of the fitted dose curve at least 0.9, where 1 is the maximum)
Chain of human Peroxisome Proliferator-activated Receptor alpha (PPARa), PPARA (gene 5465) (Q07869 whole entry, looked up): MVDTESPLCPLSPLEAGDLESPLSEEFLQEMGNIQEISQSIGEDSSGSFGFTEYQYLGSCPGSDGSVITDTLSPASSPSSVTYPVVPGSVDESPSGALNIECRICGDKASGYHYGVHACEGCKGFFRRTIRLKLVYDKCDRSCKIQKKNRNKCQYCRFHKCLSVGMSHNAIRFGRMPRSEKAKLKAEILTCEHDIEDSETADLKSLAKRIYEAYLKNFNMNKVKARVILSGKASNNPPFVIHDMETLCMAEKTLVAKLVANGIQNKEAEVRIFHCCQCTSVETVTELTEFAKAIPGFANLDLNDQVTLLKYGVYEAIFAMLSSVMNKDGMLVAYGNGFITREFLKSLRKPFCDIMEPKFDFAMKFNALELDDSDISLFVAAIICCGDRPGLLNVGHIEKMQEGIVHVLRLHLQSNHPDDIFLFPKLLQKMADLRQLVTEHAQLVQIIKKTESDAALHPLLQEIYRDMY
Method in brief: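 Cells (HepG2) are transfected with multiple reporter transcription units, exposed to chemical for 24 h, then total RNA is reverse-transcribed and amplified. Labelled products are quantified by capillary electrophoresis; induction is referenced to DMSO.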

[11] = biological target: human Peroxisome Proliferator-activated Receptor delta (PPARd), PPARD (gene 5467) (UniProt Q03181); experiment: ATG_PPARd_TRANS: Attagene TRANS-FACTORIAL HepG2 Assay for human Peroxisome Proliferator-activated Receptor delta (PPARd) (AID 2283002; active = hit-call score of the fitted dose curve at least 0.9, where 1 is the maximum)
Chain of human Peroxisome Proliferator-activated Receptor delta (PPARd), PPARD (gene 5467) (Q03181 whole entry, looked up, the tested form may be a part): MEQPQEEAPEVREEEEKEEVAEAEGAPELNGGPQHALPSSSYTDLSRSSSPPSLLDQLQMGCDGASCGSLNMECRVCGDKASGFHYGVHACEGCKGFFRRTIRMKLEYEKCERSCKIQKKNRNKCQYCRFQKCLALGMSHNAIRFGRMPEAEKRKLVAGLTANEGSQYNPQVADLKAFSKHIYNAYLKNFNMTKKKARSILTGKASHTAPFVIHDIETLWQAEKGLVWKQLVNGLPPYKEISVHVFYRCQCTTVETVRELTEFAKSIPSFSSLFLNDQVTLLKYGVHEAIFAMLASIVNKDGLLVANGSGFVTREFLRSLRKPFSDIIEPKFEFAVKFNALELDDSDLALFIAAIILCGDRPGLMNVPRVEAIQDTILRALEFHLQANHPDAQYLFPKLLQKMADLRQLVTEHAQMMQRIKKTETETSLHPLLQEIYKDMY
Method in brief: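 HepG2 cells transiently transfected with multiplexed GAL4-UAS reporter units and exogenous chimeric NR-Gal4 proteins; 24 h compound exposure. Reporter mRNA measured by RT-PCR, 6-FAM labelling, HpaI digestion and capillary electrophoresis; gain of signal versus DMSO.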

[12] = read-out: Intercellular Adhesion Molecule 1 (ICAM1), ICAM1 (gene 3383); experiment: BSK_3C_ICAM1: BioMAP Diversity Plus: 3C Assay for Intercellular Adhesion Molecule 1 (ICAM1) Biomarker Activity (AID 2283003); conditions: primary human endothelial cells (HUVEC); actives raise or lower the signal
Method in brief: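 Chemicals are dosed onto primary human umbilical vein endothelium (3C system). After 24 h, ICAM-1 is measured by ELISA, and responses are fitted bidirectionally relative to DMSO.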

[13] = biological target: Retinoic acid receptor alpha (Homo sapiens) (UniProt P10276); experiment: ATG_RARa_TRANS: Attagene TRANS-FACTORIAL HepG2 Assay for human Retinoic Acid Receptor alpha (RARa) (AID 2283005; active = hit-call score of the fitted dose curve at least 0.9, where 1 is the maximum)
Chain of Retinoic acid receptor alpha (Homo sapiens) (P10276 whole entry, looked up, the tested form may be a part): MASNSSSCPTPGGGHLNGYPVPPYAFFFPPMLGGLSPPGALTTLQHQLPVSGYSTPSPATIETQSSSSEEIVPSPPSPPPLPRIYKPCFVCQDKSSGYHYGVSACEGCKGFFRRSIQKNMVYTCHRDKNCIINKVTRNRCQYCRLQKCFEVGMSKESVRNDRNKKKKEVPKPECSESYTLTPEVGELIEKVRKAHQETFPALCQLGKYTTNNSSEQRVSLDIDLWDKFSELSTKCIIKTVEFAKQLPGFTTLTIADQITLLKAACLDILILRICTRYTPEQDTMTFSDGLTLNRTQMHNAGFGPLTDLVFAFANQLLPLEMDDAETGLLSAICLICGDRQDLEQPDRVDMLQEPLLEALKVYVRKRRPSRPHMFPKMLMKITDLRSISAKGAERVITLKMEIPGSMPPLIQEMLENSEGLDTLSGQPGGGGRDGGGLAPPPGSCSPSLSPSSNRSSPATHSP
Method in brief: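 HepG2 cells transiently transfected with multiple reporter units expressing chimeric RARα-GAL4 fusion, with GAL4-UAS-driven reporters. After 24 h compound exposure, reporter mRNA induction quantified by RT-PCR and capillary electrophoresis with fluorescent labeling; gain-of-signal fitted relative to DMSO control.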

[14] = BSK_3C_Proliferation: Cell Proliferation Assessment in the BioMAP Diversity Plus: 3C Assay (AID 2283006); conditions: primary human endothelial cells (HUVEC);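 for AC50: potency may reflect either rise or fall in cell number versus DMSO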
Method in brief: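 Cells (human umbilical vein endothelial, sub-confluent) receive test chemical; after 48 h they are fixed in 10% trichloroacetic acid, stained with 0.1% SRB and read at 560 nm. Activity is referenced to DMSO, fitting increases and decreases.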

[15] = biological target: Peroxisome proliferator-activated receptor gamma (Homo sapiens) (UniProt P37231); experiment: ATG_PPARg_TRANS: Attagene TRANS-FACTORIAL HepG2 Assay for human Peroxisome Proliferator-activated Receptor-gamma (PPARg) (AID 2283007; active = hit-call score of the fitted dose curve at least 0.9, where 1 is the maximum)
Chain of Peroxisome proliferator-activated receptor gamma (Homo sapiens) (P37231 whole entry, looked up, the tested form may be a part): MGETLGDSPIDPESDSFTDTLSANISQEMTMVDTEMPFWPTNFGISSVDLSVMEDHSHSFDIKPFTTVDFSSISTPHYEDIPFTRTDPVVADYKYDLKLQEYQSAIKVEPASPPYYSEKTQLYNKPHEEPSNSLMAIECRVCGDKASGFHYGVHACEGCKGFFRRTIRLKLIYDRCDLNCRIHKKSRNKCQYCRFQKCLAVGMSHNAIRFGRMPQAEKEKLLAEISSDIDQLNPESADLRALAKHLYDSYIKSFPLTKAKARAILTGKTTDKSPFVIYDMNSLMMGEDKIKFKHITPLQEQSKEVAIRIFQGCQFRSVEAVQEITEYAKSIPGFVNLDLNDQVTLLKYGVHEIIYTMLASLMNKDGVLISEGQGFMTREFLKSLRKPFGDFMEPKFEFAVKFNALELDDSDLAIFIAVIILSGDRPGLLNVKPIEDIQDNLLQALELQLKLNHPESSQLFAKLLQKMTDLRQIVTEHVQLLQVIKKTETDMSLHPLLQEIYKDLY
Method in brief: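 Read-out: reporter mRNA induction, detected by fluorescence after RT-PCR and capillary electrophoresis. Transiently transfected human HepG2 liver cells carrying a chimeric NR-Gal4 construct were dosed for 24 h; activity was fitted upward relative to DMSO.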

[16] = biological target: Nuclear receptor subfamily 1 group I member 2 (Homo sapiens) (UniProt O75469); experiment: ATG_PXR_TRANS: Attagene TRANS-FACTORIAL HepG2 Assay for human Pregnane X Receptor (PXR) (AID 2283008; active = hit-call score of the fitted dose curve at least 0.9, where 1 is the maximum)
Chain of Nuclear receptor subfamily 1 group I member 2 (Homo sapiens) (O75469 whole entry, looked up, the tested form may be a part): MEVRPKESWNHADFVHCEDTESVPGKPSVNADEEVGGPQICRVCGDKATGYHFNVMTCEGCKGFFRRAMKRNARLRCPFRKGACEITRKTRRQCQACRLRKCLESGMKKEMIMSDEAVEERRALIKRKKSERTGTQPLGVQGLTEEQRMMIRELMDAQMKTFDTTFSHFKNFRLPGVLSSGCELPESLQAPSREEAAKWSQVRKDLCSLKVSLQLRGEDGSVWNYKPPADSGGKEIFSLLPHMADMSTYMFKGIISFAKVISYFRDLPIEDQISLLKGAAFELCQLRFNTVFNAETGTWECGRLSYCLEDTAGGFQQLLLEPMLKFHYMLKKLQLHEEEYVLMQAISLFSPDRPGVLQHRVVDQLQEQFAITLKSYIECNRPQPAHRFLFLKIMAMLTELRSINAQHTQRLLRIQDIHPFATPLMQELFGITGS
Method in brief: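 Trans-factorial format: exogenous NR-Gal4 fusion activity, not endogenous factor, in transfected human HepG2 liver cells. After 24 h dosing, RNA isolated, reverse-transcribed, amplified and resolved by capillary electrophoresis; induction scored versus DMSO.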

[17] = ATG_Oct_MLP_CIS: Attagene CIS-FACTORIAL HepG2 Assay for human Octamer-Binding Transcription Factor (Oct) (AID 2282993); conditions: HepG2 Attagene cis-factorial Oct reporter, mRNA; actives raise or lower the signal
Method in brief: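 After 24 h compound exposure, transfected HepG2 cells were lysed for total RNA; reporter-specific cDNA was PCR-amplified, fluorescently labelled and sized by capillary electrophoresis. Bidirectional curve fitting used DMSO as baseline.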

[18] = biological target: Cellular tumor antigen p53 (Homo sapiens) (UniProt P04637); experiment: ATG_p53_CIS: Attagene CIS-FACTORIAL HepG2 Assay for human p53 Transcription Factor (AID 2282994); conditions: HepG2 p53 cis-element reporter, Attagene mRNA; actives raise or lower the signal
Chain of Cellular tumor antigen p53 (Homo sapiens) (P04637 whole entry, looked up): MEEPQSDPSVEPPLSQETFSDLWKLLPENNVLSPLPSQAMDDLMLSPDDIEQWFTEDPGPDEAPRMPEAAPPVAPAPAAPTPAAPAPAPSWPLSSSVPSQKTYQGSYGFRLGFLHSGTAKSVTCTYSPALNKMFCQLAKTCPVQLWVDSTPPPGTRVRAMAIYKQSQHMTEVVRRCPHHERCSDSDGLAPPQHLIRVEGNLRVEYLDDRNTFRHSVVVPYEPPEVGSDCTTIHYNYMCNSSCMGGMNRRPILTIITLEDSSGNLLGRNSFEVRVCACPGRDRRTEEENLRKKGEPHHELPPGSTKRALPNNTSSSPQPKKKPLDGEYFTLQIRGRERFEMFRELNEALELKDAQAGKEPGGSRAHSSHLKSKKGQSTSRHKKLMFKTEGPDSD
Method in brief: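 Read-out: reporter mRNA by RT-PCR plus capillary electrophoresis with fluorescence detection. Human HepG2 liver cells carried transfected multi-reporter cis-element constructs, dosed 24 h. Gain or loss of signal fitted bidirectionally against DMSO control.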

[19] = biological target: human Retinoic Acid Receptor beta (RARb), RARB (gene 5915) (UniProt P10826); experiment: ATG_RARb_TRANS: Attagene TRANS-FACTORIAL HepG2 Assay for human Retinoic Acid Receptor beta (AID 2283004; active = hit-call score of the fitted dose curve at least 0.9, where 1 is the maximum)
Chain of human Retinoic Acid Receptor beta (RARb), RARB (gene 5915) (P10826 whole entry, looked up, the tested form may be a part): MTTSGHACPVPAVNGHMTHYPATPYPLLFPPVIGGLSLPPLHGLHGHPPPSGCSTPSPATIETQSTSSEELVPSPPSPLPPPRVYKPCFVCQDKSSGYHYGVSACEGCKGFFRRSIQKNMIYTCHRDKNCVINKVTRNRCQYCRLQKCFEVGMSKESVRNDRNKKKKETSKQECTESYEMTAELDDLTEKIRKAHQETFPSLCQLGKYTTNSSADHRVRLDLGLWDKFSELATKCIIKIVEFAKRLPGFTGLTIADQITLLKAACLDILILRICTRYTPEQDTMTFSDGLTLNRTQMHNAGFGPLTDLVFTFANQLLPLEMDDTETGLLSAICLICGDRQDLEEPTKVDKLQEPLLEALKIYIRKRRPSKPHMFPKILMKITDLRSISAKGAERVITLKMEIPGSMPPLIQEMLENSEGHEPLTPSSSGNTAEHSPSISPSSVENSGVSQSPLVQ
Method in brief: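 Readout is reporter mRNA induction: RNA reverse-transcribed, PCR-amplified, FAM-labelled, HpaI-cut and resolved by capillary electrophoresis. Transiently transfected HepG2 cells carrying exogenous NR–Gal4 chimeras were dosed for 24 h; activity fitted upward relative to DMSO.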

[20] = biological target: human Retinoic Acid Receptor gamma (RARg), RARG (gene 5916) (UniProt P13631); experiment: ATG_RARg_TRANS: Attagene TRANS-FACTORIAL HepG2 Assay for human Retinoic Acid Receptor gamma (RARg) (AID 2283009; active = hit-call score of the fitted dose curve at least 0.9, where 1 is the maximum)
Chain of human Retinoic Acid Receptor gamma (RARg), RARG (gene 5916) (P13631 whole entry, looked up, the tested form may be a part): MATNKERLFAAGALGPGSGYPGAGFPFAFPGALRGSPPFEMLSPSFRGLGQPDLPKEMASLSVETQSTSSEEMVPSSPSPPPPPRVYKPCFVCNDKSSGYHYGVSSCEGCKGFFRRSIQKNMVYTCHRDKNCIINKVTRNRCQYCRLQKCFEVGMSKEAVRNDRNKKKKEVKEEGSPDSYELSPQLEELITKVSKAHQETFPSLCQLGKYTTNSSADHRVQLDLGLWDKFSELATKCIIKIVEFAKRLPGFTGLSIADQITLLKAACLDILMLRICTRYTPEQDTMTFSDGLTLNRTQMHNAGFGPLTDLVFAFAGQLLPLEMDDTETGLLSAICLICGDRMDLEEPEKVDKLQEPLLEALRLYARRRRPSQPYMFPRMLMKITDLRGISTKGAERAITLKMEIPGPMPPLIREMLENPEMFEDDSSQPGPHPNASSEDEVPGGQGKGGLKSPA
Method in brief: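 TRANS format measured activity of exogenous NR-GAL4 fusion (RARg) in transfected HepG2 liver cells after 24 h dosing. Induced reporter RNA was detected by RT-PCR/capillary electrophoresis fluorescence, analysed in the positive direction against DMSO.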

Measured: AC50

O[Si](c1ccccc1)(c1ccccc1)c1ccccc1
active: [1] 100 µM | [2] 100 µM | [5] 31.1 µM | [7] 32.9 µM | [9] 30.1 µM | [14] 24.4 µM | [15] 44.4 µM | [16] 0.68 µM
inactive: [3] | [4] | [6] | [8] | [10] | [11] | [12] | [13]

CC(C)c1ccccc1N
inactive: [1] | [3] | [4] | [5] | [17] | [18] | [10] | [19] | [15] | [16]

C=C(C)C(=O)OCC(F)(F)C(F)(F)C(F)(F)C(F)(F)C(F)(F)C(F)(F)C(F)(F)F
inactive: [1] | [3] | [4] | [5] | [17] | [6] | [7] | [8] | [9] | [11] | [12] | [19] | [14] | [15] | [16] | [20]

Oc1ccc(Nc2ccccc2)cc1
active: [5] 43.9 µM | [8] 20 µM | [9] 0.547 µM | [14] 14.6 µM | [15] 23.4 µM | [16] 20.5 µM
inactive: [1] | [3] | [4] | [18] | [6] | [7] | [10] | [11] | [12]

O=C(O)C(F)(F)C(F)(F)C(F)F
inactive: [1] | [3] | [4] | [5] | [6] | [7] | [8] | [9] | [10] | [12] | [19] | [13] | [14] | [15] | [16]

CO[Si](OC)(c1ccccc1)c1ccccc1
inactive: [1] | [3] | [4] | [5] | [17] | [18] | [6] | [9] | [10] | [12] | [19] | [13] | [15] | [20]
active: [7] 34.8 µM | [8] 36.7 µM | [14] 37 µM | [16] 15.4 µM

CC/C=C\CCOC(C)=O
inactive: [1] | [2] | [3] | [4] | [5] | [10] | [16]

O=C(OCCOCCOCCOC(=O)c1ccccc1)c1ccccc1
inactive: [1] | [3] | [4] | [5] | [17] | [19] | [15]
